# Experimental data reported in paper PMC11062922 (Nature Chemical Biology, 2023).
# Like-named read-outs stand apart in the source and are kept apart here.
# Assays:
# Details in all cases: read-out: apparent Kd, n = 1
# [1] = tested on: NUAK2
# [2] = tested on: PAK6
# [3] = tested on: RET
# [4] = compound concentrations:100 nM and 1000 nM (sheet 'Lestaurtinib' of Supplementary Table 1),run:Lestaurtinib_03252_R1,Plate:MR032
# [5] = compound concentrations:100 nM and 1000 nM (sheet 'Lestaurtinib' of Supplementary Table 1),run:Lestaurtinib_03260_R2,Plate:MR033
# [6] = compound concentrations:100 nM and 1000 nM (sheet 'Lestaurtinib' of Supplementary Table 1),run:Lestaurtinib_02339_R2,Plate:MR001
# [7] = compound concentrations:100 nM and 1000 nM (sheet 'Lestaurtinib' of Supplementary Table 1),run:Lestaurtinib_02364_R3,Plate:MR002
# [8] = compound concentrations:100 nM and 1000 nM (sheet 'Lestaurtinib' of Supplementary Table 1),run:Lestaurtinib_02367_R3,Plate:MR003
# [9] = compound concentrations:100 nM and 1000 nM (sheet 'Lestaurtinib' of Supplementary Table 1),run:Lestaurtinib_02381_R3,Plate:MR004
# [10] = compound concentrations:100 nM and 1000 nM (sheet 'Lestaurtinib' of Supplementary Table 1),run:Lestaurtinib_02422_R3,Plate:MR006
# [11] = compound concentrations:100 nM and 1000 nM (sheet 'Lestaurtinib' of Supplementary Table 1),run:Lestaurtinib_02437_R1,Plate:MR007
substance,measurement,setting,value
Lestaurtinib,potency estimated from few doses,"[1]; compound concentrations:100 nM and 1000 nM (sheet 'Lestaurtinib' of Supplementary Table 1),run:Lestaurtinib_03172_R1,Plate:MR031",98.7 nM
same,potency estimated from few doses,[1]; [4],45.5 nM
same,potency estimated from few doses,"[1]; compound concentrations:100 nM and 1000 nM (sheet 'Lestaurtinib' of Supplementary Table 1),run:Lestaurtinib_03252_R2,Plate:MR032",831 nM
same,potency estimated from few doses,[1]; [5],387 nM
same,potency estimated from few doses,[2]; [6],151 nM
same,potency estimated from few doses,"[2]; compound concentrations:100 nM and 1000 nM (sheet 'Lestaurtinib' of Supplementary Table 1),run:Lestaurtinib_02364_R2,Plate:MR002",137 nM
same,potency estimated from few doses,[2]; [7],91000 nM
same,potency estimated from few doses,[2]; [8],89.2 nM
same,potency estimated from few doses,"[2]; compound concentrations:100 nM and 1000 nM (sheet 'Lestaurtinib' of Supplementary Table 1),run:Lestaurtinib_02381_R1,Plate:MR004",771 nM
same,potency estimated from few doses,[2]; [9],136 nM
same,potency estimated from few doses,"[2]; compound concentrations:100 nM and 1000 nM (sheet 'Lestaurtinib' of Supplementary Table 1),run:Lestaurtinib_02407_R1,Plate:MR005",1800 nM
same,potency estimated from few doses,"[2]; compound concentrations:100 nM and 1000 nM (sheet 'Lestaurtinib' of Supplementary Table 1),run:Lestaurtinib_02407_R2,Plate:MR005",521 nM
same,potency estimated from few doses,"[2]; compound concentrations:100 nM and 1000 nM (sheet 'Lestaurtinib' of Supplementary Table 1),run:Lestaurtinib_02407_R3,Plate:MR005",1490 nM
same,potency estimated from few doses,[2]; [10],1350 nM
same,potency estimated from few doses,[2]; [11],42.8 nM
same,potency estimated from few doses,"[2]; compound concentrations:100 nM and 1000 nM (sheet 'Lestaurtinib' of Supplementary Table 1),run:Lestaurtinib_02437_R2,Plate:MR007",638 nM
same,potency estimated from few doses,"[2]; compound concentrations:100 nM and 1000 nM (sheet 'Lestaurtinib' of Supplementary Table 1),run:Lestaurtinib_02437_R3,Plate:MR007",165 nM
same,potency estimated from few doses,"[2]; compound concentrations:100 nM and 1000 nM (sheet 'Lestaurtinib' of Supplementary Table 1),run:Lestaurtinib_02438_R2,Plate:MR008",113 nM
same,potency estimated from few doses,"[2]; compound concentrations:100 nM and 1000 nM (sheet 'Lestaurtinib' of Supplementary Table 1),run:Lestaurtinib_02443_R1,Plate:MR009",830 nM
same,potency estimated from few doses,"[2]; compound concentrations:100 nM and 1000 nM (sheet 'Lestaurtinib' of Supplementary Table 1),run:Lestaurtinib_02443_R2,Plate:MR009",1300 nM
same,potency estimated from few doses,"[2]; compound concentrations:100 nM and 1000 nM (sheet 'Lestaurtinib' of Supplementary Table 1),run:Lestaurtinib_02443_R3,Plate:MR009",169 nM
same,potency estimated from few doses,"[2]; compound concentrations:100 nM and 1000 nM (sheet 'Lestaurtinib' of Supplementary Table 1),run:Lestaurtinib_02473_R3,Plate:MR010",121 nM
same,potency estimated from few doses,"[2]; compound concentrations:100 nM and 1000 nM (sheet 'Lestaurtinib' of Supplementary Table 1),run:Lestaurtinib_02482_R2,Plate:MR011",852 nM
same,potency estimated from few doses,"[2]; compound concentrations:100 nM and 1000 nM (sheet 'Lestaurtinib' of Supplementary Table 1),run:Lestaurtinib_02482_R3,Plate:MR011",797 nM
same,potency estimated from few doses,"[2]; compound concentrations:100 nM and 1000 nM (sheet 'Lestaurtinib' of Supplementary Table 1),run:Lestaurtinib_02487_R1,Plate:MR012",1690 nM
same,potency estimated from few doses,"[2]; compound concentrations:100 nM and 1000 nM (sheet 'Lestaurtinib' of Supplementary Table 1),run:Lestaurtinib_02487_R3,Plate:MR012",100 nM
same,potency estimated from few doses,"[2]; compound concentrations:100 nM and 1000 nM (sheet 'Lestaurtinib' of Supplementary Table 1),run:Lestaurtinib_02496_R2,Plate:MR013",1370 nM
same,potency estimated from few doses,"[2]; compound concentrations:100 nM and 1000 nM (sheet 'Lestaurtinib' of Supplementary Table 1),run:Lestaurtinib_02496_R3,Plate:MR013",1590 nM
same,potency estimated from few doses,"[2]; compound concentrations:100 nM and 1000 nM (sheet 'Lestaurtinib' of Supplementary Table 1),run:Lestaurtinib_02566_R1,Plate:MR014",49.6 nM
same,potency estimated from few doses,"[2]; compound concentrations:100 nM and 1000 nM (sheet 'Lestaurtinib' of Supplementary Table 1),run:Lestaurtinib_02566_R3,Plate:MR014",35.1 nM
same,potency estimated from few doses,"[2]; compound concentrations:100 nM and 1000 nM (sheet 'Lestaurtinib' of Supplementary Table 1),run:Lestaurtinib_02572_R3,Plate:MR015",1350 nM
same,potency estimated from few doses,"[2]; compound concentrations:100 nM and 1000 nM (sheet 'Lestaurtinib' of Supplementary Table 1),run:Lestaurtinib_02577_R1,Plate:MR016",1350 nM
same,potency estimated from few doses,"[2]; compound concentrations:100 nM and 1000 nM (sheet 'Lestaurtinib' of Supplementary Table 1),run:Lestaurtinib_02584_R1,Plate:MR017",953 nM
same,potency estimated from few doses,"[2]; compound concentrations:100 nM and 1000 nM (sheet 'Lestaurtinib' of Supplementary Table 1),run:Lestaurtinib_02584_R3,Plate:MR017",896 nM
same,potency estimated from few doses,"[2]; compound concentrations:100 nM and 1000 nM (sheet 'Lestaurtinib' of Supplementary Table 1),run:Lestaurtinib_02601_R2,Plate:MR018",846 nM
same,potency estimated from few doses,"[2]; compound concentrations:100 nM and 1000 nM (sheet 'Lestaurtinib' of Supplementary Table 1),run:Lestaurtinib_02601_R3,Plate:MR018",974 nM
same,potency estimated from few doses,"[2]; compound concentrations:100 nM and 1000 nM (sheet 'Lestaurtinib' of Supplementary Table 1),run:Lestaurtinib_02606_R1,Plate:MR019",1440 nM
same,potency estimated from few doses,"[2]; compound concentrations:100 nM and 1000 nM (sheet 'Lestaurtinib' of Supplementary Table 1),run:Lestaurtinib_02606_R2,Plate:MR019",722 nM
same,potency estimated from few doses,"[2]; compound concentrations:100 nM and 1000 nM (sheet 'Lestaurtinib' of Supplementary Table 1),run:Lestaurtinib_02624_R1,Plate:MR020",730 nM
same,potency estimated from few doses,"[2]; compound concentrations:100 nM and 1000 nM (sheet 'Lestaurtinib' of Supplementary Table 1),run:Lestaurtinib_02624_R2,Plate:MR020",686 nM
same,potency estimated from few doses,"[2]; compound concentrations:100 nM and 1000 nM (sheet 'Lestaurtinib' of Supplementary Table 1),run:Lestaurtinib_02624_R3,Plate:MR020",783 nM
same,potency estimated from few doses,"[2]; compound concentrations:100 nM and 1000 nM (sheet 'Lestaurtinib' of Supplementary Table 1),run:Lestaurtinib_02748_R1,Plate:MR024",896 nM
same,potency estimated from few doses,"[2]; compound concentrations:100 nM and 1000 nM (sheet 'Lestaurtinib' of Supplementary Table 1),run:Lestaurtinib_02752_R1,Plate:MR025",793 nM
same,potency estimated from few doses,"[2]; compound concentrations:100 nM and 1000 nM (sheet 'Lestaurtinib' of Supplementary Table 1),run:Lestaurtinib_02752_R2,Plate:MR025",782 nM
same,potency estimated from few doses,"[2]; compound concentrations:100 nM and 1000 nM (sheet 'Lestaurtinib' of Supplementary Table 1),run:Lestaurtinib_02752_R3,Plate:MR025",799 nM
same,potency estimated from few doses,"[2]; compound concentrations:100 nM and 1000 nM (sheet 'Lestaurtinib' of Supplementary Table 1),run:Lestaurtinib_02765_R2,Plate:MR026",766 nM
same,potency estimated from few doses,"[2]; compound concentrations:100 nM and 1000 nM (sheet 'Lestaurtinib' of Supplementary Table 1),run:Lestaurtinib_02766_R1,Plate:MR027",519 nM
same,potency estimated from few doses,"[2]; compound concentrations:100 nM and 1000 nM (sheet 'Lestaurtinib' of Supplementary Table 1),run:Lestaurtinib_02766_R2,Plate:MR027",66 nM
same,potency estimated from few doses,"[2]; compound concentrations:100 nM and 1000 nM (sheet 'Lestaurtinib' of Supplementary Table 1),run:Lestaurtinib_02766_R3,Plate:MR027",696 nM
same,potency estimated from few doses,"[2]; compound concentrations:100 nM and 1000 nM (sheet 'Lestaurtinib' of Supplementary Table 1),run:Lestaurtinib_02768_R1,Plate:MR028",996 nM
same,potency estimated from few doses,"[2]; compound concentrations:100 nM and 1000 nM (sheet 'Lestaurtinib' of Supplementary Table 1),run:Lestaurtinib_02795_R1,Plate:MR022",648 nM
same,potency estimated from few doses,"[2]; compound concentrations:100 nM and 1000 nM (sheet 'Lestaurtinib' of Supplementary Table 1),run:Lestaurtinib_02795_R2,Plate:MR022",528 nM
same,potency estimated from few doses,"[2]; compound concentrations:100 nM and 1000 nM (sheet 'Lestaurtinib' of Supplementary Table 1),run:Lestaurtinib_02795_R3,Plate:MR022",1440 nM
same,potency estimated from few doses,"[2]; compound concentrations:100 nM and 1000 nM (sheet 'Lestaurtinib' of Supplementary Table 1),run:Lestaurtinib_02802_R1,Plate:MR029",604 nM
same,potency estimated from few doses,"[2]; compound concentrations:100 nM and 1000 nM (sheet 'Lestaurtinib' of Supplementary Table 1),run:Lestaurtinib_02802_R3,Plate:MR029",85.9 nM
same,potency estimated from few doses,"[2]; compound concentrations:100 nM and 1000 nM (sheet 'Lestaurtinib' of Supplementary Table 1),run:Lestaurtinib_02896_R1,Plate:MR030",541 nM
same,potency estimated from few doses,"[2]; compound concentrations:100 nM and 1000 nM (sheet 'Lestaurtinib' of Supplementary Table 1),run:Lestaurtinib_02896_R2,Plate:MR030",1310 nM
same,potency estimated from few doses,"[2]; compound concentrations:100 nM and 1000 nM (sheet 'Lestaurtinib' of Supplementary Table 1),run:Lestaurtinib_02896_R3,Plate:MR030",785 nM
same,potency estimated from few doses,"[2]; compound concentrations:100 nM and 1000 nM (sheet 'Lestaurtinib' of Supplementary Table 1),run:Lestaurtinib_03172_R2,Plate:MR031",581 nM
same,potency estimated from few doses,[2]; [4],825 nM
same,potency estimated from few doses,"[2]; compound concentrations:100 nM and 1000 nM (sheet 'Lestaurtinib' of Supplementary Table 1),run:Lestaurtinib_03260_R1,Plate:MR033",744 nM
same,potency estimated from few doses,[2]; [5],805 nM
same,potency estimated from few doses,[3]; [6],240 nM
same,potency estimated from few doses,[3]; [7],273 nM
same,potency estimated from few doses,"[3]; compound concentrations:100 nM and 1000 nM (sheet 'Lestaurtinib' of Supplementary Table 1),run:Lestaurtinib_02367_R1,Plate:MR003",274 nM
same,potency estimated from few doses,"[3]; compound concentrations:100 nM and 1000 nM (sheet 'Lestaurtinib' of Supplementary Table 1),run:Lestaurtinib_02367_R2,Plate:MR003",260 nM
same,potency estimated from few doses,[3]; [8],265 nM
same,potency estimated from few doses,"[3]; compound concentrations:100 nM and 1000 nM (sheet 'Lestaurtinib' of Supplementary Table 1),run:Lestaurtinib_02381_R2,Plate:MR004",218 nM
same,potency estimated from few doses,[3]; [9],113 nM
same,potency estimated from few doses,"[3]; compound concentrations:100 nM and 1000 nM (sheet 'Lestaurtinib' of Supplementary Table 1),run:Lestaurtinib_02422_R1,Plate:MR006",162 nM
same,potency estimated from few doses,[3]; [10],269 nM
same,potency estimated from few doses,[3]; [11],142 nM
